Results filed as inconclusive are left out. Unmarked numbers belong to inactive results. Calls follow the shape of the dose curve; as a rule, active = well fitted cell-killing curve with a large enough effect; inconclusive = small, poorly fitted or top-dose-only effect, or effect the other way; inactive = flat fitted curve, though single readings scatter. Where a SMILES comes first, the peptide text is derived from it. [ ]: non-standard residue; d: D form. ξ: configuration not given here. ξTyr(βOH) = NC(C(=O)O)C(O)c1ccc(O)cc1
Test system: CAOV3
Experiment: Primary qHTS to identify gynecologic anti-cancer compounds using libraries of approved drugs and bioactive compounds (AID 1345084); also: nearly all actives have a fitted effect of over 55% in size
Settings: Gynecologic cancer cell panel viability, ATPlite luminescence, 48 h; series mostly up to 57.5 µM; activity change, negative = cytotoxicity: at the top concentration
Method in brief: (§1)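 Five-concentration response, 48 h; readout is ATP-driven luciferase luminescence.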
% is scaled to controls: 0 for no effect and ±100 for the full control effect.

Structure (SMILES) | activity change, negative = cytotoxicity
COc1cc(/C=C/C(=O)O[C@H]2[C@@H]3C=CO[C@@H](O[C@@H]4O[C@H](CO)[C@@H](O)[C@H](O)[C@H]4O)[C@@H]3[C@@]3(CO)O[C@@H]23)ccc1O | 2.64% [at 25.3 µM]
COC1OC(=O)C2=C1C1(C)CCCC(C)(C)C1CC2O (centres undefined) | -6.15%
C/C1=C\CC(C)(C)/C=C/C/C(C(=O)O)=C/CC1 | -2.38%
CC1CCC2(NC1)OC1C(O)C3C4CCC5CC(O[C@@H]6O[C@H](CO)[C@@H](O)[C@H](O)[C@H]6O[C@@H]6O[C@@H](C)[C@H](O)[C@@H](O)[C@H]6O)CCC5(C)C4CCC3(C)C1C2C (some centres undefined) | 26.5% [at 25.3 µM]
O=C(O)/C=C/c1ccc2occc2c1O[C@@H]1O[C@H](CO)[C@@H](O)[C@H](O)[C@H]1O | -9.06% [at 38.5 µM]
C=C(COC(=O)CC(C)C)C1Cc2cc(C(C)=O)ccc2O1 (centres undefined) | 2.52%
COc1cc(C2CC(=O)Nc3c2cc(Br)c2ccccc32)cc(OC)c1OC (centres undefined) | 6.1%
CCC(C)C(=O)OC[C@H]1O[C@H](O[C@H]2O[C@H](CO)[C@@H](O)[C@H](O)[C@H]2O)[C@H](O)[C@@H](O)[C@@H]1O (some centres undefined) | -14.3% [at 25.3 µM]
COC(=O)C1=CO[C@@H](O[C@@H]2O[C@H](CO)[C@@H](O)[C@H](O)[C@H]2O)[C@@H]2[C@@H](C)[C@@H](O)C(O)[C@H]12 (some centres undefined) | 2.79% [at 25.3 µM]
CCCC1=CC2=C(CO1)C(=O)C(C)(O)C(OC(=O)c1c(C)cc(OC)cc1O)C2 (centres undefined) | 7.69% [at 25.3 µM]
C=C(CC/C=C(\C)C(=O)O)C1(O)CC=C(C)CC1 (centres undefined) | -5.33%
COc1ccc(C2(O)c3ccccc3NC(=O)C2OC)cc1 (centres undefined) | -8.33%

Test system: CASKI
Experiment: as above
Settings: Gynecologic cancer cell panel viability, ATPlite luminescence, 48 h; series mostly up to 57.5 µM; activity change, negative = cytotoxicity: at the top concentration
Method in brief: as §1

Structure (SMILES) | activity change, negative = cytotoxicity
NC1(c2ccc(NC(=O)c3ccnc(-c4cc(C(=O)O)ccn4)c3)cc2)CC1 | 5.24%
CCCC/C=C\CCCCCc1cc(=O)c2ccccc2n1C | -3.95% [at 38.5 µM]
COCc1c(O)c(C(=O)O)c(C)c2c1OC(=O)c1c(C)cc(O)c(CO)c1O2 | 7.16% [at 38.5 µM]
C/C=C/C=C/C1=C2C(=O)C3(C)C4C(C(=O)CC(O)/C=C/C)=C(O1)C1(C)C2C2(C)OC1(O)C4(C)OC23O (centres undefined) | 24.1% [at 25.3 µM]
CC12CC(O)C(O)C=C1c1cc(O)cc(O)c1C(=O)O2 (centres undefined) | 1.18%
C=C1C2(C)CC3C4(C)C=CC(=O)OC(C)(C)C4CCC3(C)C1(C(=O)OC)C(=O)C(C)(O)C2=O (centres undefined) | -9.04% [at 25.3 µM]
CC1(C)[C@H]2C[C@H](C/C=C\CCCC(=O)O)[C@@H](NC(=O)c3csc4ccc(O)cc34)[C@@H]1C2 | 30.6%
CC(C)c1ccc2c(c1)CCC1[C@](C)(C(=O)O)CCC[C@]21C (some centres undefined) | 13.7%
C[C@@H]1O[C@@H](OC(=O)Cc2ccccc2)[C@H](O)[C@H](O)[C@H]1O | -1.23%
Cn1cc(-c2c[nH]c3ncnc(N4CCOCC4)c23)cn1 | -29.7%
CC(C)C1NC(=O)C(CC2(O)c3ccccc3N3C(=O)C(Cc4ccccc4)NC32)NC1=O (centres undefined) | 5.11% [at 25.3 µM]
C[C@@]12CC3(S(=O)(=O)O)OC(O1)[C@]1(COC(=O)c4ccccc4)[C@H]3C[C@]21O[C@@H]1O[C@H](CO)[C@@H](O)[C@H](O)[C@H]1O | -2.59% [at 25.3 µM]
CC(C)C1NC(=O)CNC(=O)C2CCCN2C(=O)C(Cc2c[nH]c3ccccc23)NC(=O)CNC(=O)C(C(O)c2ccc(O)cc2)NC(=O)CNC1=O (centres undefined) (cyclo(G[ξTyr(βOH)]GWPGV); configuration not given here) | -2.33% [at 25.3 µM]
CC(=C\C(C)O)/C=C(\C)C(=O)CC1CC(CC(N)=O)CC(=O)O1 (centres undefined) | -0.151% [at 38.5 µM]
CC(=O)OCC1=CCC2C(C)(C)CCCC2(C)C12CCC(C)(CC(=O)O)O2 (centres undefined) | 12.9% [at 38.5 µM]
C[C@H]1CC[C@H]2[C@@H](C=C[C@@](C)(O)[C@]2(C)C(=O)CCO)C1 | -13.8%
CC1=C(CO)CC(C(C)C2CCC3C4CC=C5CC(OC6OC(COC7OC(CO)C(O)C(O)C7O)C(O)C(O)C6O)CC(O)C5(C)C4CCC23C)OC1=O (centres undefined) | 1.52% [at 25.3 µM]
CC(=O)c1c(C)cccc1O[C@@H]1O[C@H](CO)[C@@H](O)[C@H](O)[C@H]1O | -0.631% [at 38.5 µM]
C/C1=C\CC[C@]2(C)O[C@H]2C(=O)c2c(C)coc2C1 | -32.3%

Structure (SMILES) | activity change, negative = cytotoxicity
CNc1nc(C)nc(N[C@H]2CCC[C@@H](C(=O)NCc3ccc(C#N)cc3C(F)(F)F)C2)n1 | 4.14%
CC(=O)O[C@@H]1[C@@H](O)[C@H](C)O[C@@H](O[C@H]2[C@@H]3C=CO[C@@H](O[C@@H]4O[C@H](CO)[C@@H](O)[C@H](O)[C@H]4OC(C)=O)[C@@H]3[C@@]3(CO)O[C@@H]23)[C@@H]1OC(=O)/C=C/c1ccc(O)cc1 | -0.148% [at 25.3 µM]
CCC1=C(C)C(=O)C(C)CC12C(=O)CCC2C(=O)O (centres undefined) | -10.7%
Nc1ncnc2c1c(COc1cccc(Cl)c1)nn2C1CCOCC1 | -15%
CC1(C)CC[C@]2(C(=O)O[C@@H]3O[C@H](CO)[C@@H](O)[C@H](O)[C@H]3O)CC[C@]3(C)C(=CCC4[C@@]5(C)CC[C@H](O[C@@H]6O[C@H](C(=O)O)[C@@H](O[C@@H]7O[C@H](CO)[C@@H](O)[C@H](O)[C@H]7O)[C@H](O)[C@H]6O[C@@H]6O[C@H](CO)[C@@H](O)[C@H](O)[C@H]6O)C(C)(C)C5CC[C@]43C)C2C1 (some centres undefined) | 8.01% [at 11.6 µM]
C=C(C(=O)OC)[C@]12O[C@@](C)(CC[C@@]3(O)/C(=C\C)C(=O)O[C@]3(C)C[C@@H]1OC(=O)C(CO)CN1CCCC1C(=O)O)CC2=O (some centres undefined) | -7.74% [at 25.3 µM]
COc1cc(/C=C/C(=O)O[C@H]2[C@@H]3C=CO[C@@H](O[C@@H]4O[C@H](CO)[C@@H](O)[C@H](O)[C@H]4O)[C@@H]3[C@@]3(CO)O[C@@H]23)ccc1O | 3.44% [at 25.3 µM]
COC1OC(=O)C2=C1C1(C)CCCC(C)(C)C1CC2O (centres undefined) | 12.7%
C/C1=C\CC(C)(C)/C=C/C/C(C(=O)O)=C/CC1 | 2%
CC1CCC2(NC1)OC1C(O)C3C4CCC5CC(O[C@@H]6O[C@H](CO)[C@@H](O)[C@H](O)[C@H]6O[C@@H]6O[C@@H](C)[C@H](O)[C@@H](O)[C@H]6O)CCC5(C)C4CCC3(C)C1C2C (some centres undefined) | 5.59% [at 25.3 µM]
O=C(O)/C=C/c1ccc2occc2c1O[C@@H]1O[C@H](CO)[C@@H](O)[C@H](O)[C@H]1O | 2.17% [at 38.5 µM]
C=C(COC(=O)CC(C)C)C1Cc2cc(C(C)=O)ccc2O1 (centres undefined) | -0.142%
COc1cc(C2CC(=O)Nc3c2cc(Br)c2ccccc32)cc(OC)c1OC (centres undefined) | 12.6%
CCC(C)C(=O)OC[C@H]1O[C@H](O[C@H]2O[C@H](CO)[C@@H](O)[C@H](O)[C@H]2O)[C@H](O)[C@@H](O)[C@@H]1O (some centres undefined) | -23% [at 25.3 µM]
COC(=O)C1=CO[C@@H](O[C@@H]2O[C@H](CO)[C@@H](O)[C@H](O)[C@H]2O)[C@@H]2[C@@H](C)[C@@H](O)C(O)[C@H]12 (some centres undefined) | 6.33% [at 25.3 µM]
CCCC1=CC2=C(CO1)C(=O)C(C)(O)C(OC(=O)c1c(C)cc(OC)cc1O)C2 (centres undefined) | 11.9% [at 25.3 µM]
C=C(CC/C=C(\C)C(=O)O)C1(O)CC=C(C)CC1 (centres undefined) | -4.77%
COc1ccc(C2(O)c3ccccc3NC(=O)C2OC)cc1 (centres undefined) | 1.62%

Reference: PubChem BioAssay (NCATS)
